Compounds with a hit are over-represented: about 4.8% of the library has one in this group of screens.
Mdm2-MdmX inh: inhibitors of human Mdm2-MdmX association, primary screen, cell-based, luminescence, split luciferase, SaOS-2, uHTS | 3% of 330,000 active | Protein Mdm4 (Homo sapiens) + E3 ubiquitin-protein ligase Mdm2 (Homo sapiens), … | SaOS-2 split-luciferase Mdm2/MdmX complementation | inhibition, % at 8 µM;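 active = inhibition of at least 50% at 8 µM in the primary screen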
Beta apoptosis: inhibitors of cytokine-induced beta cell apoptosis, primary screen, luminescence; protection from apoptosis, % (test concentration not listed); INS-1E cytokine-induced death, ATP luminescence, 48 h; percent of positive-control rescue, neutral wells zero; 0.8% of 300,000 active;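 active = Every replicate reaches about 75%, or at least half do and their mean reaches it too, limit read from the data; inconclusive = At least half of replicates reach the limit but their mean does not; inactive = Under half of replicates reach the limit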;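 note: higher means more ATP so stronger rescue from cytokine killing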
Calb FLC: C. albicans growth inhibition with fluconazole, primary screen, CaCi-2 strain, Alamar Blue fluorescence | C. albicans CaCi-2 (fluconazole-resistant clinical isolate) + fluconazole, 48 h | growth inhibition, % (test concentration not listed) | 0.57% of 300,000 active;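 active = growth inhibition above about 58% in most replicates, limit read from the data, passing the limit was not always enough; inconclusive = exactly half the replicates above a set limit; inactive = most replicates below a set limit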;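 note: all wells also contain fluconazole at 8 µg/ml as a sub-toxic cotreatment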
CSC inhib: cancer stem cell viability inhibitors, primary screen, luminescence; cancer stem cell-like cells viability; inhibition, % at 7.5 µM; 1.1% of 300,000 active; in the data active = inhibition above about 75%; inconclusive = no clear call, values can overlap the other calls; tested in HMLE shEcad cells
MPTP block: mitochondrial permeability transition pore inhibitors, primary screen, biochemical, isolated mouse mitochondria, absorbance; Ca2+ swelling absorbance, 30 min; inhibition, % at 10 µM; 1.4% of 360,000 active;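 active = inhibition of 50% or more, scaled per plate between neutral and stimulator controls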
Mdm2-MdmX conf: Mdm2-MdmX complex disruptors, retested hits, confirmation, luminescence, single concentration; inhibition, % at 8 µM; shares compounds with Mdm2-MdmX inh; 55% of 10,000 active; AID 489028, 2010; Mdm2-MdmX binding, luminescent assay; in the data active = inhibition above about 40%
FLuc counter: full-length luciferase signal inhibition, confirmation, counter-screen for Mdm2/MdmX interaction inhibitor project, cell-based, single concentration, SaOS-2; shares compounds with Mdm2-MdmX inh; SaOS-2 full-length luciferase counterscreen, luminescence; inhibition, % at 8 µM; 77% of 6,200 active; AID 504607, 2011;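 active = mean inhibition at 8 µM reaching about 37%, which flags the compound as non-specific, limit read from the data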;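 note: p53-null SaOS-2 cells with luciferase driven by a doxycycline-inducible promoter; compound on cells about two nights before reading with doxycycline added after day one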
Large screens that a line does not name were inactive (follow-up assays come after a bar, where shown).

O=C1Nc2ccccc2-n2nnnc2C1N1CCN(c2ccc(C(F)(F)F)cc2[N+](=O)[O-])CC1 (configuration not stated)	none (no result: Mdm2-MdmX inh, Beta apoptosis, Calb FLC, CSC inhib)
O=C(COc1ccc2c3c(c(=O)oc2c1)CCC3)NCc1cccnc1	none
Cn1nc(-c2ccccn2)nc2c(=O)n(C)c(=O)nc1-2	Mdm2-MdmX inh 66, Beta apoptosis 127, CSC inhib 120 | Mdm2-MdmX conf 80 | FLuc counter inactive
Cc1ccc(-n2ncc(C(=O)Nc3ccc(Cl)cc3)c2C2CCNCC2)cc1C	Mdm2-MdmX inh 61 | Mdm2-MdmX conf 54 | FLuc counter 77
Cc1cccc(Nc2cc(=O)n(C)c(=O)[nH]2)c1	none
COc1ccc(OC)c(NC(=O)Nc2ccc3[nH]ccc3c2)c1	none
O=C(N/N=C(\Cc1ncc[nH]1)c1ccccc1)c1cccnc1	Mdm2-MdmX inh 53.9, CSC inhib 99.8 | Mdm2-MdmX conf 63.5 | FLuc counter inactive
O=C(Nc1ccc(-c2nc3ccc(NC(=O)c4cccs4)cc3[nH]2)cc1)c1cccs1	Mdm2-MdmX inh 94.5, CSC inhib 102.3 | Mdm2-MdmX conf 47.0 | FLuc counter inactive
CCN(CC)c1ncnc2c1ncn2[C@H]1CN(Cc2cccnc2)C[C@@H](CO)O1	none (no result: Mdm2-MdmX inh, Beta apoptosis, Calb FLC, CSC inhib)
O=C(Cc1ccc(-c2ccccc2)cc1)Nc1ccccn1	Mdm2-MdmX inh 68.5 | Mdm2-MdmX conf 55.1 | FLuc counter 62.1
Cc1cc(NC(=O)CCS(=O)(=O)c2nc(-c3ccccc3)cc(C(F)(F)F)n2)no1	Mdm2-MdmX inh 88.2 (no result: Calb FLC) | Mdm2-MdmX conf 77.5 | FLuc counter 43.5
O=C(N/N=C(\Cc1ncc[nH]1)c1ccccc1)c1ccccc1	Mdm2-MdmX inh 76.1, Calb FLC inconclusive (no result: MPTP block) | Mdm2-MdmX conf 52.6 | FLuc counter inactive
COc1cnc(-c2ccccn2)nc1NC(C)C	Mdm2-MdmX inh 79.2, Calb FLC 113.3 | Mdm2-MdmX conf 87.4 | FLuc counter 48.3
CCCCc1nc2ccc(S(=O)(=O)O)cc2[nH]1	none
CCOC(=O)[C@]12CCC=C1N(Cc1ccco1)C(=O)[C@H](CC(=O)NCCCCc1ccccc1)C2	none (no result: Mdm2-MdmX inh, Beta apoptosis, Calb FLC, CSC inhib)
O=C(CSc1nc2ccccc2n1-c1ccccc1)Nc1ncc(Cl)cc1Cl	Mdm2-MdmX inh 88 | Mdm2-MdmX conf 81 | FLuc counter inactive
CCCOc1cccc(C2C(C(=O)c3ccco3)=C(O)C(=O)N2CCN(CC)CC)c1 (configuration not stated)	none
C=C(C)COc1ccc(-c2n[nH]c(C)c2-c2ccc(OC)cc2)c(O)c1	Mdm2-MdmX inh 61, CSC inhib active | Mdm2-MdmX conf 49 | FLuc counter 71
COc1cc(S(=O)(=O)Nc2ccccc2)ccc1N=Cc1c(C)[nH]n(-c2ccc(C)cc2)c1=O	Mdm2-MdmX inh 67.3 (no result: MPTP block) | Mdm2-MdmX conf inactive
CCN1CCN(C(=O)CSc2cc(=O)n(CC)c3ccccc23)CC1	Mdm2-MdmX inh 52 | Mdm2-MdmX conf 41 | FLuc counter 76
CCN(CC(=O)Nc1ccccc1C(F)(F)F)C(=O)CCS(=O)(=O)c1ccc(Cl)cc1	none
CCCNC(=O)c1cc2c(c(-c3cccc(-c4cc5ccccc5o4)c3)n1)[C@H](CCO)N(C(=O)NC(C)C)C2	none (no result: Mdm2-MdmX inh, Beta apoptosis, Calb FLC, CSC inhib)
Cc1ccccc1-c1nn(-c2ccc(F)cc2F)cc1CNCCN(C)C	none
